Measured values reported in the supplement of paper PMC6555819.

test system: LXRb:RXRa (NR concentration 270 nM, RXRa partner concentration 90 nM); assay: PBM binding z-score (relative to random genomic background probes); higher = stronger binding; sequences stand for … in GC…GCGATTGACAGCGTAGAATGAAGG
How it was run: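 Custom Agilent 4×180K protein-binding microarrays carried double-stranded probes. Their 34-nt variable regions held direct-repeat seeds, single-nucleotide variants, half-site ablations and random human genomic background sequences. Arrays were incubated 1 h with ligand-free nuclear receptor dimers in PBS pH 7.4, 2% milk, 0.02% Triton X-100, 1 mM DTT, 0.2 mg/mL BSA and 0.4 mg/ml salmon testes DNA. Antibodies against each partner (one per run) detected binding, and scanned fluorescence was regression-normalized. Binding z-scores use random background probes as reference.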

Sequence	PBM binding z-score
AATACTGGGTCATCGTAGGCCAGAGTACGCACAG	2.04
CAGCCTAGGTCAGGGCCGGTATAGGAGGAACGTT	0.466
TAGCCTAGTTCATTGGGCCAGTATAGTACGCATC	0.139
ATCGAAAGGTCGAAGTGAGTATAGAGAAAGGGAA	2.69
GCTAGTTGGTCAGTAACAGGTCACACACCGGTCG	1.39
GCTAGTTGTTCAGTAAAAGGTCACACACCGGTCG	4.06
CCGACTGAGGCATAAGGTTACCATAAGCCAGCCC	1.05
GATACAGGGTCAGCTAAAGGCCAGAGTATGGAAA	2.43
CCGACTGGAGCAAAGGTTACCATACTCAGTACGA	1.71
CGTCCAAGGTCAGAGAGGTCAGTGGATGCCGAGT	4.38
ACTAGTTGGTCAGCTGAGGTCACCCACAATTCGG	3.2
ATCTCTTGGTAAAGTTCAGTGAAAGATCGATAGA	1.6
CAAACTAGGTCAAGAGGTCGAAGTCCGCTTCCCG	2.77
TAGTCTAGGTCATGCGGGCCAGTATAGTGTCGGC	1.76
CCCACTGGGCCAAAGGTCATTGATTCCAATGCTC	4.72
ACTAGCAGGCCAAGTTTGGGTCACTCTAACAAAG	0.217
CATACAGGGTCAGCTAGTCCAGAGTAGGGACGGC	2.18
GCTGCTAGGTCAAATGATGGTCAGCTAAAGCTCG	2.44
TGAAAGAGGTTAAAGATCAGGGAACGTGGCGTCG	2.03
AGAACGAGGGCAATGAATTGATAGCACGGGTGGC	0.0164

Sequence	PBM binding z-score
ATATGTGGGTTACATCCGGGTCATTCAGGCTATG	3.06
ATACCAGGGTGATCGTGAGGTCGTTGATACTAAC	1.5
TCTAGCAGGCCAGACGGTCACTCAAGAGGTACGG	-0.378
ACTATTAGTTGAAACGAGGGCAACCGATAGGTTG	0.482
GCTGCTAGGTCAACTGATAGTCAGCTAAAGCTCG	1.91
GCTAGCGGGCCATTTGGGTCACTCAATGACGGGC	-0.141
CCGACTGGGGCTTAAGGTTACCATAAGCCAGCCC	0.703
CGAACGAGGGCATGTGTTGATAGCAAATGCCGAT	0.11
CAAACTAGGTCAAGGGTCAAAGTCGAGCCAACCA	5.71
AGAACGAGGGCAATGAGTTGATAGAACGGGTGGC	-0.103
ATCTCTATGTAAAGTTCAGTGAAAGATCGATAGA	1.17
GCTTGTAGATCAAGGTTAAGAAAGACTAAGCTAA	0.55
GCTATTAGTTGAAGGGGCAACCGAATGATTCTCG	0.151
AGTCAAAGTTCACTAGGTACCGTAAGATTCAGCT	3.05
TAGCCTAGGTCAGATCGGGCCTGTATACGCTATA	0.501
TCATATAGGTAAAGGTGTAAGTCGAACGATATGA	0.356
GCGACTGGGGCATCAGCAGGTTACCATAACTTAA	0.704
GCAGACAGGTGAAACGCAGGTAAATCAGGGTGGC	-0.258
CAAACTAGGTCACCGGAAGGTCAAAGTCCGCATG	5.46
ACTATTAGTTGACTTAGGGTAACCGATACGACGC	0.679
